Assay outcomes (PubChem BioAssay)
mIDH1 inhibitor – qHTS for Inhibitors of mutant isocitrate dehydrogenase 1 (IDH1): qHTS | Isocitrate dehydrogenase [NADP] cytoplasmic (Homo sapiens), O75874 | IDH1-R132H enzyme, NADPH consumption, diaphorase/resazurin fluorescence | Potency, µM (top dose mostly 76.6 µM), for the others: at the top dose activity change, negative = inhibition, actives largely listed as inhibitors | 390,000 compounds, 0.093% hits | AID 602179, 2012; note: potency is the fitted concentration of half-maximal effect; % is set by controls: 0 for no effect and ±100 for the full control effect; nearly all actives have a fitted effect of over 65% in size
Target sequence (O75874 whole entry R132H, stated change not applied): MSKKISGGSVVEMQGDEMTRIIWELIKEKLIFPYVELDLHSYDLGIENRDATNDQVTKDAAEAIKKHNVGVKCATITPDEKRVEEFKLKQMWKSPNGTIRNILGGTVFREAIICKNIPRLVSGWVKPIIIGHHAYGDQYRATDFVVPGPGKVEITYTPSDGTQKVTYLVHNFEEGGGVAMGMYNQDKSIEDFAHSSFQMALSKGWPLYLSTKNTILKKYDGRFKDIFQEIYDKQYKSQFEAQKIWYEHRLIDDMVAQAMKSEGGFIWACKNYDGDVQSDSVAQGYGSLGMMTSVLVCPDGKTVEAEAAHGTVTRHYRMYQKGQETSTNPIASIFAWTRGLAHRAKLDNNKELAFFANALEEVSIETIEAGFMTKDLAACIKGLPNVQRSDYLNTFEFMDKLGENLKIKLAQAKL
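IDH1-R132H (0.5 ug/mL) preincubated 30 min with compound, then NADPH (0.016 mM) and alpha-KG (2 mM) added; 80 min at RT, pH 7.5. Remaining NADPH coupled via diaphorase/resazurin to fluorescence (540/590 nm); concentration-response curves normalized to no-enzyme control.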
GLS inh – qHTS for Inhibitors of Glutaminase (GLS); Glutaminase kidney isoform, mitochondrial (Homo sapiens), O94925; GLS enzymatic activity, qHTS titration; Potency, µM (titrated, usually from 45.5 µM), for the others: top-dose activity change, negative = inhibition, hits mostly inhibitors; 410,000 compounds, 0.21% hits; note: potency is the fitted concentration of half-maximal effect; % is set by controls: 0 for no effect and ±100 for the full control effect
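Two-point fluorescence kinetic (t0, 30 min RT) for hKGA; glutamate detected via glutamate oxidase–HRP–Amplex Red. Substrate: 1 mM L-glutamine solution; buffer 45 mM KH2PO4, pH 8.2.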
TrxR1 substrate – qHTS Assay for Substrates of Mammalian Selenoprotein Thioredoxin Reductase 1 (TrxR1): qHTS; Thioredoxin reductase 1, cytoplasmic (Rattus norvegicus), O89049; purified TrxR1 substrate turnover, NADPH consumption readout; Potency, µM (titrated, usually from 114 µM), for inactives: at the highest dose activity change, negative = substrate turnover; 390,000 compounds, 0.01% hits; note: potency is the fitted concentration of half-maximal effect; % is set by controls: 0 for no effect and ±100 for the full control effect; nearly all actives have a fitted effect of over 50% in size
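Rat TrxR1, dispensed at 90 nM, was prereduced with 400 uM NADPH (final) for 5 min at ~22 deg C, then incubated with compound 15 min before 400 uM selenite. A first-read NADPH fluorescence drop versus no-compound background flagged substrates.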
rTrxR1 inhibitor – qHTS Assay for Inhibitors of Mammalian Selenoprotein Thioredoxin Reductase 1 (TrxR1): qHTS; Thioredoxin reductase 1, cytoplasmic (Rattus norvegicus), O89049; recombinant rTrxR1, NADPH fluorescence consumption, selenite substrate; Potency, µM (highest dose often 114 µM), inactives show at the highest dose activity change, negative = inhibition, hits mostly inhibitors; 390,000 compounds, 1% hits; AID 588453, 2011; note: potency is the fitted concentration of half-maximal effect; % is set by controls: 0 for no effect and ±100 for the full control effect; nearly all actives have a fitted effect of over 65% in size
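Rat TrxR1 (90 nM in the dispensed reagent) was pre-reduced with 400 uM NADPH for 5 min at room temperature, then incubated with compound for 15 min. After 400 uM selenite was added, NADPH fluorescence (Ex 340/Em 450 nm) was followed for 8 min.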
PKM2 activator – qHTS Assay for Activators of Human Muscle isoform 2 Pyruvate Kinase | Pyruvate kinase PKM (Homo sapiens), P14618 | purified PKM2, Kinase-Glo ATP luminescence, activation; response scale: 0% is enzyme alone, no compound | Potency, µM (top dose mostly 57.5 µM), inactives show top-dose activation, hits mostly activators | 260,000 compounds, 0.34% hits | AID 1631, 2009; note: potency is the fitted concentration of half-maximal effect; % is set by controls: 0 for no effect and ±100 for the full control effect; nearly all actives have a fitted effect of over 55% in size
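Purified hPK-M2 (>95%) run at intermediate activity with 0.1 mM ADP and 0.5 mM PEP in 50 mM imidazole pH 7.2, KCl, MgCl2; 1 h room temperature. ATP formed read by Kinase-Glo luminescence; normalized to uninhibited and no-enzyme controls.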
LDHA inh – qHTS assay for inhibitors of human lactate dehydrogenase. 480,000 compounds, 0.15% hits. activity change, % (values are at about 110 or 230 µM). purified LDHA, NADH/diaphorase-resazurin fluorescence; hits give low values; in the data active = activity change below about -30%; inconclusive = mostly about -25% to -30%;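 note: plate controls were DMSO wells for no effect and wells without enzyme for full effect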
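Human LDH5 (2 nM) was incubated with 0.06 mM NADH and 0.2 mM pyruvate for 5 min at room temperature in Tris pH 7.4. Remaining NADH was coupled through diaphorase/resazurin, and resorufin fluorescence was read at 0 and 20 min.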
HeLa tox – Secondary assay for Activators of Human Pyruvate Kinase M2 isoform - Cell Titer Glo cytotoxicity assay. shares compounds with PKM2 activator. HeLa viability, CellTiter-Glo ATP luminescence, 24 h. activity change, negative = cytotoxicity, % at 57.5 µM. 230 tested, under 10 active; note: % of control where 0% means no effect
Starred values were filed as active, the others as inactive; ? = inconclusive; · = no result given; [ ] = dose if it differs, or a comment. Sampled rows, rich in hits. Any-hit rate of the full collection: about 1.4%. Unless noted, calls come from the whole dose curve; as a rule, active = well fitted curve in the direction sought with a large enough effect; inconclusive = small, poorly fitted or top-dose-only effect, or another doubt; inactive = no such curve, though single readings can be large; an effect the other way counts as inactive or inconclusive.

SMILES	mIDH1 inhibitor	GLS inh	TrxR1 substrate	rTrxR1 inhibitor	PKM2 activator	LDHA inh	HeLa tox
Cc1ccc(C)c(N2N=C(C(=O)Nc3ccccc3S(=O)(=O)N3CCCCC3)CCC2=O)c1	·	·	·	·	·	-2	·
CC(O)c1cc2c(s1)c1cnn(Cc3ccccc3F)c(=O)c1n2C (stereo not given)	·	0%	-4%	7%	·	-5	-11
COc1ccc(CCNCCc2ccc(OC)cc2)cc1	·	·	·	·	·	-5	·
COCCOCCCNC(=O)CCNC(=O)c1ccc(C(C)(C)C)cc1	·	·	·	·	·	-21	·
COc1cc(F)c(S(=O)(=O)N2CCN(S(=O)(=O)c3ccc4c(c3)OCCO4)CC2)c(F)c1	·	·	·	·	·	-6	-8
Cn1c2cc([N+](=O)[O-])sc2c2cnn(Cc3ccccc3F)c(=O)c21	·	·	·	·	·	·	15
O=c1[nH]c(Cn2nnc(-c3ccccc3)n2)nc2scc(-c3ccccc3)c12	3%	8%	8%[57.1 µM]	5%[57.1 µM]	14µM*	-1	-20
CCc1c(C(=O)NCc2ccccc2Cl)[nH]c(C)c1C(C)=O	0%	-12%	-10%	-16%	2%	-4	·
CCCN1C(SCC(=O)Nc2cccc(Cl)c2C)=NS(=O)(=O)c2ccccc21	·	·	·	·	·	10	·
O=S(=O)(NCCCCCNS(=O)(=O)c1ccccc1)c1ccccc1	8%	25%	4%[57.1 µM]	11%[57.1 µM]	1.4µM*	-7	-8
COC(=O)c1cc2c(s1)c1cnn(Cc3ccccc3F)c(=O)c1n2C	·	·	·	·	·	·	2[23.3 µM]
CCOc1ccc(NC(=S)NC(=O)/C=C/c2ccco2)cc1	3%	3%	10%[57.1 µM]	-8%[57.1 µM]	0%	-11	·
Cc1cc2c(s1)c1cnn(Cc3ccc(C)c(F)c3F)c(=O)c1n2C	·	·	·	·	·	-17	-10
Cc1cc(NC(=O)c2cnn3c(C(F)(F)F)cc(-c4ccccc4)nc23)no1	1%	6%	5%	25%	3.5µM*	-10	28
Cc1ccc(Nc2nnc(SCC(=O)Nc3ncc(S(=O)(=O)c4ccc([N+](=O)[O-])cc4)s3)s2)cc1	5%	13%	-6%	-8%	3%	-4	·
Cc1ccccc1S(=O)(=O)N1C[C@H]2CON(C)[C@H]2C[C@H]1c1cccc(-c2ccccc2)c1	-1%[38.3 µM]	1%	2%	11%	·	3	·
COc1ccc(C(=O)/C=C/C(=O)N(CC(=O)NC2CCCCC2)Cc2ccccc2)c(O)c1	8%	-16%	8%	3.2µM*	3.5µM*	3	?
CCc1ccc(C(CNC(=O)c2nccnc2N)N(C)C)cc1 (stereo not given)	·	·	·	·	·	-16	·
Cc1ccc(-c2nc3ccccn3c2Nc2ccccc2)o1	-5%	?	34%[57.1 µM]	58%	2.2µM*	4	-5
O=S(=O)(c1ccc2c(c1)OCCO2)N1CCN(S(=O)(=O)c2cccc[n+]2[O-])CC1	·	·	·	·	·	-2	6
O=C1CCCC(O)=C1Sc1ccccc1C(=O)O	-6%	-6%	-1%	20%	-3%	3	·
O=C(/C=C/c1ccco1)Nc1sc2c(c1C(=O)O)CCC2	21%	12%	-12%	?	-13%	-7	·
COc1ccc(S(=O)(=O)N2CCN(S(=O)(=O)c3ccc(OC)cc3)CC2)cc1	·	·	·	·	·	-9	-3
CC(CCc1ccccc1)NC(=O)c1ccc2c(Cl)c3c(nc2c1)CCC3 (stereo not given)	·	·	·	·	·	12	·
NC(=O)c1ccc(Nc2nnc(-c3ccc(O)cc3)c3ccccc23)cc1	2%	171%	-12%	-17%	2%	-10	·
SMILES	mIDH1 inhibitor	GLS inh	TrxR1 substrate	rTrxR1 inhibitor	PKM2 activator	LDHA inh	HeLa tox
Cn1c2ccsc2c2cnn(Cc3ccccc3F)c(=O)c21	·	·	·	·	·	-8	15
O=C(CCCn1c(=S)[nH]c2cc3c(cc2c1=O)OCO3)NC1CC1	8%	-19%	-9%	-17%	2.8µM*	-2	-5
CN(c1ccccc1)S(=O)(=O)c1cccc(C(=O)NCCc2ccc(O)c(O)c2)c1	-2%	3.5µM*	13%[57.1 µM]	?	1.4µM*	13	-22
Cc1ccc(S(=O)(=O)N2CCN(c3ccc([N+](=O)[O-])c(Sc4nncn4C)c3)CC2)cc1	-1%	6%	-15%	-13%	0.2µM*	-5	1
OCC1CCN(CCCOCCc2ccccc2)CC1	·	·	·	·	·	-16	·
COc1ccc(S(=O)(=O)N2CCN(S(=O)(=O)c3ccc4c(c3)OCCO4)CC2)cc1	-3%	-2%	4%	10%	0.22µM*	-6	?
CCOC(=O)c1cnc(SCc2nc(-c3cccc(Cl)c3)oc2C)nc1N	·	·	·	·	·	1	·
O=S(=O)(c1ccc(NC(=S)N/N=C/c2ccc(N3CCOCC3)cc2)cc1)N1CCOCC1	0%	8%	12%	5%	5%	-9	·
CCC(C)(C)c1ccc(OCC(O)CNCc2ccccc2)c(C(C)(C)CC)c1 (stereo not given)	·	·	·	·	·	25	·
O=S(=O)(c1cccc(F)c1)N1CCN(S(=O)(=O)c2ccc3c(c2)OCCO3)CC1	·	·	·	·	·	-1	11
Cc1nnc(SCC(=O)NCc2ccco2)n1-c1ccccc1	15%	4%	0%	-4%	-7%	-15	·
CCn1nc(C)cc1C(=O)Sc1ccc(Cl)cc1Cl	-4%	0%	7%	?	3%	-11	·
COc1ccc(Cc2nnc(Nc3ccccc3)[nH]c2=O)cc1OC	·	·	·	·	·	3	·
COc1cc(NC(=O)CSc2nnc3c(n2)[nH]c2ccc(S(=O)(=O)NC(C)C)cc23)cc(OC)c1OC	-5%	-11%	-2%	-3%	0.79µM*	0	-18
Cc1cc2c(s1)c1cnn(Cc3cccc(C(F)(F)F)c3F)c(=O)c1n2C	·	·	·	·	·	-3	·
CCN(c1ccccc1)C1SC(=O)N(c2ccccc2)C1=O (stereo not given)	·	·	-1%	9%	·	-3	·
CC(=O)N1CCc2c(sc3c2c(=O)n(-c2ccccc2)c(=O)n3Cc2ccccc2Cl)C1	?	15%	-5%	-3%	2%	-4	·
O=S(=O)(c1ccc2c(c1)OCCO2)N1CCN(S(=O)(=O)c2ccccn2)CC1	·	3%	12%[57.1 µM]	12%[57.1 µM]	·	-11	-12
O=C(CSc1nc2nc[nH]c2c(=O)[nH]1)NCc1ccccc1	·	·	·	·	·	-2	·
COc1ccc(C(=O)COC(=O)CCC(=O)c2ccc3c(c2)OCCO3)cc1	·	·	·	·	·	12	·
